# Records with an inconclusive call do not appear. The source made the active and inactive calls. The call rests on the fitted dose curve; in most records, active means well fitted inhibition curve with a large enough effect; inconclusive means small, poorly fitted or top-dose-only effect; inactive means flat fitted curve, though single readings scatter.
# Experiment: Secondary Assay for lipid storage modulators: Cytotoxcity for probe SAR
# Conditions: Drosophila S3 cells viability, CellTiter-Glo luminescence, 24 h, with oleic acid added (1 µL, 400 µM); series mostly up to 46.1 µM; activity change, negative = cytotoxicity: at the top concentration
# Source text: NIH Molecular Libraries Probe Production Centers Network [MLPCN] NIH Chemical Genomics Center [NCGC] MLPCN Grant: 1 R03 MH085686-01 Assay Submitter (PI): Beller, Mathias; Max-Planck-Institut fur Biophysikalische Chemie, Germany. NCGC Assay Overview: Storing lipids as a reservoir for energy or the anabolism of elementary metabolites is a common feature of probably all cells and is conserved from bacteria to humans. The universal cellular lipid storage organelle is the so-called lipid storage droplet (LD). Although ubiquitous, LDs share a simple structure composed of a hydrophobic core that harbors the storage lipids, which is shielded by a droplet-specific phospholipid monolayer to which proteins are attached. The current model of LD biogenesis involves an incorporation of the lipid core into the membrane leaflets of the endoplasmic reticulum (ER) followed by a subsequent budding-like maturation of a LD, which ultimately pinches off. Once released, LD volume can increase by localized lipogenesis or fusion of existing droplet. Storage lipids are re-mobilized enzymatically by lipase activity. Lipase regulation in the adipocyte is heavily studied and involves multiple components including catecholamine signaling, the LD-associated proteins Perilipin and comparative gene identification (CGI-58) and at least two lipases named hormone sensitive lipase (HSL) and adipocyte triglyceride lipase (ATGL). LD regulation outside of the adipocyte is poorly understood and only few components are known. However, there is an urgent need to learn more about ectopic fat depots as mislocalized storage of lipids, for example in the liver or muscle, is an eminent health problem associated with insulin resistance or the metabolic syndrome. We developed a laser-scanning cytometer assay to enable 1,536-well screening and combined the results of the small molecules screen with an RNAi database based on lipid storage. The compound was tested here for cytotoxcity using CellTiter-Glo.
# Assay Protocol Summary: Cytotoxcity assay was performed with embryonic Drosophila S3 cells (Bloomington Drosophila Genomics Resource Center [DGRC]). We dispensed 4 uL of cells at 1.25 x 10^6 cells/mL into Greiner solid white 1,536-well plates with a bottle-valve solenoid-based dispenser (Aurora) to obtain 5,000 cells/well. A total of 23 nL of compound solution of different concentrations were transferred to the assay plates using a Kalypsys pin tool equipped with a 1,536-pin array containing 10-nL slotted pins (FP1S10, 0.457-mm diameter, 50.8 mm long; V&P Scientific). One microliter of oleic acid (400 uM) was added, and the plate was lidded with stainless steel rubber gasket lined lids containing pinholes. After 24 hrs of incubation at 24 degrees Celsius and 95% humidity, 4 uL of CellTiter-Glo (Promega) was added to the wells. Luminescence was detected on the Perkin Elmer ViewLux.
SMILES,"activity change, negative = cytotoxicity",Potency
COc1ccc(Cl)cc1NC(=S)N1CCN(c2cccc(Cl)c2)CC1,-16.8% (inactive),
CCOC(=O)C1CCCN(C(=O)C2(NC(=O)Nc3ccc(F)cc3F)CCCCC2)C1 (stereo not given),-17.7% (inactive),
CCOc1ccc(CCNC(=O)c2cnon2)cc1OCC,2.21% (inactive),
CCOc1ccc(CCNC(=O)C2=C(C)OCCO2)cc1OCC,-6.76% (inactive),
CCOc1ccc(NC(=O)NC2(C(=O)N3CCCCC3)CCCCC2)cc1,-14.5% (inactive),
CCOc1ccc(CCNC(=O)C2(c3ccccc3)CC2)cc1OCC,-7.24% (inactive),
CCOc1ccc(CCNC(=O)c2cccs2)cc1OCC,-23.7% (inactive),
O=C(NC1CCCc2c1cnn2-c1ccc(F)cc1F)c1ccc(F)cc1 (stereo not given),,14.1 µM (active)
O=C(CSc1nnc(NCc2ccccc2)s1)Nc1nc(-c2cccc(Br)c2)cs1,-15.8% (inactive),
O=C(NC1CCCc2c1cnn2-c1ccc(F)cc1F)c1ccccc1 (stereo not given),,5.6 µM (active)
CCOc1ccc(CCNC(=O)C2CCCCC2)cc1OCC,-18.7% (inactive),
Cc1sc(NC(=O)Cc2cccs2)nc1-c1ccccc1,-24.1% (inactive),
O=C(NC1CCCc2c1cnn2-c1ccccc1F)c1ccc2ncccc2c1 (stereo not given),,2.23 µM (active)
CCn1c(C(=O)NCCc2ccc(OC)c(OC)c2)cc2sc(Cl)cc21,-2.07% [at 30.7 µM] (inactive),
COc1cc(Nc2ncc(F)c(Nc3ccc4c(n3)NC(=O)C(C)(C)O4)n2)cc(OC)c1OC,-16.2% (inactive),
CCOc1ccc(CCNC(=O)Cc2ccccc2)cc1OCC,-6.12% (inactive),
O=C(NC1CCCc2c1cnn2-c1ccc(F)cc1F)c1cccs1 (stereo not given),,8.88 µM (active)
COc1ccc(Cl)cc1NC(=S)N1CCN(c2ccc(F)cc2)CC1,-5.01% (inactive),
O=C(NC1CCCc2c1cnn2-c1ccc(F)cc1F)c1cnon1 (stereo not given),-12.7% (inactive),
CC(=O)NCc1ccc(-c2csc(NC(=O)Cc3cccs3)n2)cc1,-19.2% (inactive),

SMILES,"activity change, negative = cytotoxicity",Potency
Cc1ccc(C)c(-c2csc(NC(=O)CSc3nnc(Nc4ccc(OC(F)(F)F)cc4)s3)n2)c1,-11.8% (inactive),
COc1ccc(Cl)cc1NC(=O)N1CCN(c2ccccn2)CC1,-5.58% (inactive),
CCCn1c(-c2ccc(OC)cc2)cnc1SCC(=O)Nc1nc(C)c(C)s1,-22% (inactive),
COc1ccc(-n2ncc3c2CCCC3NC(=O)c2cnc(C)cn2)cc1 (stereo not given),,15.8 µM (active)
COc1ccc(CCNC(=O)c2cc3sccc3n2Cc2ccccc2)cc1OC,-27.8% (inactive),
CC1=C(C(=O)NC2CCCc3c2cnn3-c2ccc(F)cc2F)OCCO1 (stereo not given),,0.996 µM (active)
Cc1cccc(Nc2nnc(SCC(=O)Nc3nc(-c4ccc(F)cc4)cs3)s2)c1,-27.2% (inactive),
CCOc1ccc(CCNC(=O)c2cccc(C(=O)c3ccccc3)c2)cc1OCC,-21.3% (inactive),
O=C(NC1CCCc2c1cnn2-c1ccc(F)cc1F)c1ccc2cc[nH]c2c1 (stereo not given),,22.3 µM (active)
O=C(c1cc2sccc2n1Cc1ccccc1)N(CCc1ccc(O)c(O)c1)Cc1ccccc1,-27.4% (inactive),
CCOC(=O)C1CCN(C(=O)C2(NC(=O)NCc3ccccc3)CCCCC2)CC1,-15.6% (inactive),
Cc1csc(NC(=O)CSc2ncc(-c3ccccc3)n2Cc2ccco2)n1,-14.8% (inactive),
COc1ccc(CCNC(=O)c2cc3sc(C)cc3n2C)cc1OC,-27.1% (inactive),
CCOC(=O)C1CCN(C(=O)C(C)(C)NC(=O)Nc2ccccc2Cl)CC1,-7.62% (inactive),
COc1ccc(Cl)cc1NC(=S)N1CCN(c2ccccc2F)CC1,-6.35% (inactive),
CCOc1ccc(CCNC(=O)c2ccc(C3(C(F)(F)F)N=N3)cc2)cc1OCC,-8.66% (inactive),
CCn1c(-c2ccc(C)cc2)cnc1SCC(=O)Nc1nc(C)cs1,-26.7% (inactive),
CCOc1ccc(CCNC(=O)CN(C)C)cc1OCC,1.74% (inactive),
COc1ccccc1NC(=S)N1CCN(c2cc(Cl)ccc2C)CC1,-8.23% (inactive),
O=C(NCCc1ccc(O)c(O)c1)c1cc2sccc2n1Cc1ccccc1,-15% (inactive),
